Test results as given in PubChem BioAssay AID687011 (National Center for Advancing Translational Sciences (NCATS), 2013).
Active and inactive are the calls of the source.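 The calls were made as follows: active = significant body weight gain in treated spinal muscular atrophy model mice compared with vehicle-treated controls; inactive = no significant body weight gain.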

Test: Extended Characterization of SMN2 Inhibitors: Body Weight Studies
Settings: SMNdelta7 SMA mice, 50 mg/kg ip
From the text: Spinal muscular atrophy (SMA) is caused by insufficient levels of the survival motor neuron protein SMN. The SMN locus on chromosome 5q13 contains two inverted copies of SMN called SMN1 and SMN2 which are 99% identical at the amino acid level. SMN1 is a fully functional protein and SMN2 skips exon 7 90% of the time. Skipping of exon 7 produces non-functional protein product. 10% of the SMN2 protein includes exon 7 and is fully functional. In the SMA disease state, mutations in the SMN1 locus are the cause of the disease state. Because only 10% of SMN2 is of the fully functional form, it is not sufficient to overcome the deficiency produced by the loss of the SMN1 product. A therapy that either increase the amount of SMN2 product made or to increase the inclusion of exon 7 has been proposed for the treatment of SMA. We have previously filed a probe report and have now done further SAR and further characterized the resulting compounds in mice studies. Here we tested the new compound to see if there was an improval in body weight when administered to SMNdelta7 SMA mice. NIH Chemical Genomics Center [NCGC] NIH Molecular Libraries Probe Production centers Network [MLPCN] MLPCN Grant: R03 MH084179 Assay Submitter (PI): Elliot Androphy […]
With `O=C(O)C1CCN(c2ncc(-c3ccc4c(c3)OCCCO4)s2)CC1` the outcome was “active; yes”.
